Results on 40 compounds are retold here after PubChem BioAssay (NCATS).

Where “and” joins values, the source holds several entries; their conditions need not be identical. Equal values may be shown once. Results filed as inconclusive are left out. Where a call stands in place of a potency, no number is given. Calls of active or inactive are those of the source. Calls follow the shape of the dose curve; as a rule, active = well fitted cell-killing curve with a large enough effect; inconclusive = small, poorly fitted or top-dose-only effect, or effect the other way; inactive = no such curve, though single readings can be large or run the other way.
Potency is read from the fitted curve at half-maximal effect.

The test is described as follows: Viability qHTS for spleen associated tyrosine kinase inhibitor (SYKi) naive MV4-11 cells (AID 1963823). Also: nearly all actives have a fitted effect of over 40% in size. To be noted: MV4-11 AML viability, CellTiter-Glo luminescence, 72 h; series mostly up to 45 µM. The source says: Department of Medicine, Hematology/Oncology
University Hospital Frankfurt, Germany.
Trials have shown promising clinical activity of the selective SYK inhibitor entospletinib in patients with high expressing HOXA9/MEIS1 acute leukemias. As the development of resistance mechanisms is a common problem in the use of targeted drugs, we performed a chemical library screen to identify drug sensitivities in SYK inhibitor resistant AML cells. […] Glucocorticoids are potent immunosuppressants which work in part by inhibiting the transcription of cytokine genes.
Described herein is a viability screen to look for activity in the SYK inhibitor naive cell line against four NCATS compound libraries (MIPE 5.0, NPC, NPACT, and Kinase) totaling 11372 compounds. Active hits were reacquired for confirmation and further secondary assay testing.
SEQUENCE No. (e.g., 1, 2, 3, etc.); […] (e.g., Cells, Incubation, Reagent, etc.); VALUE; DESCRIPTION.
1; Media; 2uL; white, solid-bottom Corning assay plate.
2; Compounds; 23nL; Echo acoustic dispenser.
3; Cell; 5uL; 500 cells per well.
4: Incubation; 72hr; 37 C, 5% CO2, 95% humidity.
5; Reagent; 3uL; CellTiter-Glo reagent (Promega).
6; Incubation; 10min; room temperature.
7; Detection; Luminescence; ViewLux plate reader (PerkinElmer).
NOTES (numbers refer to Sequence numbers above
1. Quantitative high-throughput screening (qHTS) of small molecule compounds was conducted on naive SYKi MV4-11 cell line.
2. Twenty-three nanoliter of small molecule compounds were added to each assay plates using the Echo acoustic dispenser (Beckman Coulter).
3. Cells were seeded into the assay plates at a final density of 500 cells in 5uL of media per well using the Multi-drop Combi dispenser.
4. Plates were covered with stainless steel gasketed lids and incubated for 72 hours at standard cell culture conditions.
5. Viability was assessed by adding 3uL of CellTiter-Glo detection reagent (Promega).
6. Plates were covered with gasket lids and incubated for 10 minutes at room temperature.
7. Luminescence was measured on a ViewLux plate reader (PerkinElmer).
(Quantitative high-throughput screening tests each substance at several concentrations.)
Turning to `Nc1nc(OC(c2ccc(-c3cccc(F)c3)cc2)C(F)(F)F)cc(-c2ccc(C[C@H](N)C(=O)O)cc2)n1` (stereo not given in full), the Potency was 18.6 µM (active). Same read-out and setting: the same measure for `CN1Cc2cc(C(=O)N3CCC(C4CCNCC4)CC3)ccc2N[C@@H](CC(=O)O)C1=O`: “inactive”; for `CCCCN=C(N)NC(=N)N`: “inactive”.

Regarding `COc1ccccc1C(=O)Nc1cc2c(cc1N1CCCC1)n(C)c(=O)n2C`, the Potency was 8.2 µM (active). Still for that read-out and setting: the same measure for `C#CCCCn1cc(-c2cccc3c2N[C@@H](C)CC(=O)N3)cn1`: “inactive”; for `Cc1cnc(NC(=O)Nc2cc(Br)c(C)cc2OCC2CNCCO2)cn1` (stereo not given): 0.731 µM (active). Consider `Cc1ccc(Nc2nnc(Cc3ccncc3)c3ccccc23)cc1Br`, for which the Potency was 14.8 µM (active). Still for that read-out and setting: the value for `C[C@@H](Oc1ccc2[nH]nc(/C=C/c3cnn(CCO)c3)c2c1)c1c(Cl)cncc1Cl` was 0.0235 µM (active).

As for `OC[C@H]1O[C@@H](OCCc2ccccc2)[C@H](O[C@@H]2OC[C@](O)(CO)[C@H]2O)[C@@H](O)[C@@H]1O`, the Potency result is “inactive”. As to `CCCSc1ccc2nc(NC(=O)OC)[nH]c2c1`, the Potency is 0.668 µM (active).

In the case of `CC(C)CC[C@@H](O)[C@](C)(O)[C@H]1CC[C@@]2(O)C3=CC(=O)[C@@H]4C[C@@H](O)[C@@H](O)C[C@]4(C)[C@H]3CC[C@]12C`, the Potency entry was “inactive”.

For the compound `COc1cc2c(cc1-c1c(C)noc1C)ncc1[nH]c(=O)n([C@H](C)c3ccccn3)c12`, the Potency is 0.206 µM (active). Still for that read-out and setting: the value for `CCCOc1ccc(C(=O)OCCN(CC)CC)cc1N` was “inactive”; that for `CC(C)n1c(/C=C/[C@H](O)C[C@H](O)CC(=O)O)c(-c2ccc(F)cc2)c2ccccc21` was 2.63 µM (active); that for `Cc1ccc(C(=O)N(CCCN)[C@@H](c2nc3cc(Cl)ccc3c(=O)n2Cc2ccccc2)C(C)C)cc1` was 0.0042 µM (active). Turning to `CC(C[N+](C)(C)C)OC(N)=O` (stereo not given), the Potency result was “inactive”. In the case of `Oc1cc(O)c2c(c1)O[C@H](c1ccc(O)c(O)c1)[C@H](O)C2`, the Potency result was “inactive”. Still for that read-out and setting: the same measure for `NC(CSCC(=O)O)C(=O)O` (stereo not given): “inactive”. Take `C/C(=C\CO[C@@H]1O[C@H](CO[C@H]2OC[C@](O)(CO)[C@H]2O)[C@@H](O)[C@H](O)[C@H]1O)C(C)(C)O`: the Potency result was “inactive”. Consider `COc1ccc(CNC(=O)c2cc(-c3cncc(Cl)c3)cnc2-c2ccccn2)nc1OC`, for which the Potency result was “inactive”. As to `Cn1ncc(NC(=O)c2nc(-c3c(F)cccc3F)sc2N)c1N1CC[C@@H](N)[C@H](F)CC1`, the Potency was 0.235 µM (active). With `Cn1cc(-c2ccncc2)c(-c2ccc(OCc3ccc4ccccc4n3)cc2)n1`, the Potency was 4.11 µM (active). As to `CN1CCN(C2CCN(C(=O)Nc3cc(Oc4ccc(NC(=O)C5(C(=O)Nc6ccc(F)cc6)CC5)c(F)c4)ccn3)CC2)CC1`, the Potency was 65.1 nM (active) and 93.4 nM (active). On the same count and under the same terms, the same measure for `CCN(CC)C(C)CN1c2ccccc2Sc2ccccc21` (stereo not given): “inactive”; for `CC1CC(=O)C2=C(C1)C1OC1C1(O)C2C(=O)c2cccc(O)c2C1O` (stereo not given): “inactive”; for `CC1CCC2(C(=O)OC3OC(CO)C(O)C(O)C3O)CCC3(C)C(=CCC4C5(C)CCC(O)C(C)(CO)C5CCC43C)C2C1(C)O` (stereo not given): “inactive”.

Regarding `CCCCCc1ccc(/C=C/[C@H](O)[C@@H](CO)NC)cc1`, the Potency is 11.6 µM (active). On the same count and under the same terms, the same measure for `C/C(CO)=C1/CCC23COC(C2)C(O)(C(=O)O)CCC13` (stereo not given): “inactive”. On to `CCCCCN(CCCOC)C(=O)C(CCC(=O)O)NC(=O)c1ccc(Cl)c(Cl)c1` (stereo not given), for which the Potency result is “inactive”. For `CCC(C)(OC(C)=O)C(=O)O[C@H]1[C@H](OC(C)=O)[C@]2(CO)[C@H](O)[C@H](O)[C@]3(C)C(=CCC4[C@@]5(C)CC[C@H](O[C@@H]6O[C@H](C(=O)O)[C@@H](O)[C@H](O[C@@H]7OC[C@H](O)[C@H](O[C@@H]8OC[C@H](O)[C@H](O)[C@H]8O)[C@H]7O)[C@H]6O[C@@H]6O[C@H](CO)[C@@H](O)[C@H](O)[C@H]6O)C(C)(C)C5CC[C@]43C)[C@@H]2CC1(C)C` (stereo not given in full), the Potency is 2.75 µM (active). As for `CCC1C(=O)OCC1Cc1cncn1C` (stereo not given), the Potency entry was “inactive”. Take `C[C@@H]1O[C@@H](O[C@H]2[C@H](OC(=O)[C@]34CCC(C)(C)C[C@H]3C3=CCC5[C@@]6(C)CC[C@H](O[C@@H]7O[C@H](C(=O)O)[C@@H](O)[C@H](O)[C@H]7O[C@@H]7O[C@H](CO)[C@H](O)[C@H](O)[C@H]7O)[C@@](C)(C=O)C6CC[C@@]5(C)[C@]3(C)C[C@H]4O)O[C@H](C)[C@H](O[C@@H]3O[C@H](C)[C@H](O)[C@H](O)[C@H]3O)[C@@H]2O)[C@H](O)[C@H](O)[C@H]1O[C@@H]1OC[C@@H](O)[C@H](O[C@@H]2O[C@H](CO)[C@@H](O)[C@H](O)[C@H]2O)[C@H]1O` (stereo not given in full): the viability (% of control) was 5.74% [at 4.97 µM] (inactive). As for `COCC(c1ccc(C(F)(F)F)cc1)N1CCN(C2(C)CCN(C(=O)c3c(C)ncnc3C)CC2)CC1C` (stereo not given), the Potency result was “inactive”. With `COc1ccc(C(O[C@@H]2O[C@H](CO)[C@@H](O)[C@H](O)[C@H]2O)C(CO)Oc2ccc(/C=C/CO)cc2OC)cc1O` (stereo not given in full), the Potency result was “inactive”. With `O=C1NC(=O)/C(=C\c2ccc(-c3ccc(F)cc3)o2)S1`, the Potency was 14.8 µM (active). In the case of `CN1CC[C@@H](c2c(O)cc(O)c3c(=O)cc(-c4ccc(C(F)(F)F)cc4Cl)oc23)[C@@H]1CO`, the Potency is 16.4 µM (active). Same read-out and setting: the same measure for `O=C1NC2CCCCN2C12CCN(CCCN1c3ccccc3CCc3ccc(Cl)cc31)CC2` (stereo not given): 10.3 µM (active); for `Cc1ccccc1C(=O)Nc1ccc(C(=O)N2CCCC(N(C)C)c3ccccc32)cc1` (stereo not given): 5.96 µM (active) and 2.91 µM (active).

Consider `O=C(CCCCCCC(=O)Nc1cccnc1)NO`, for which the Potency was 3.32 µM (active). As to `COc1cc(O)cc(O[C@@H]2O[C@H](CO)[C@@H](O[C@@H]3OC[C@](O)(CO)[C@H]3O)[C@H](O)[C@H]2O)c1OC`, the Potency entry was “inactive”.
